Inconclusive results are not listed. The source made the active and inactive calls. Calls come from the whole dose curve; as a rule, active = well fitted inhibition curve with a large enough effect in the repeat runs; inconclusive = weak or mixed curves; inactive = no such curve, though single readings can be large or run the other way.
Target: Cytochrome P450 1A2 (Homo sapiens) (UniProt P05177)
Test: Cytochrome P450 Family 1 Subfamily A Member 2 (CYP1A2) small molecule antagonists: luciferase reporter qHTS assay (AID 1671199); note: nearly all actives have a fitted effect of over 50% in size
Conditions: P450-Glo CYP1A2 enzyme, luciferin luminescence, 1 h; series mostly up to 115 µM; activity change, negative = inhibition: at the top concentration
Text: National Center for Advancing Translational Sciences [NCATS]
U.S. Environmental Protection Agency [EPA]
National Institutes of Environmental Health Sciences [NIEHS]
National Toxicology Program [NTP]
U.S. Food and Drug Administration [FDA]
Cytochrome P450 (CYP) enzymes are membrane-bound hemeproteins that play a key role in metabolism of drugs and xenobiotics. Evaluation of the effect of chemicals on CYP isozymes is useful to minimize the adverse drug reactions and toxicities in drug development process. Tox21 chemicals were tested for their effect on CYP enzyme activities by using P450-Glo (TM) screening systems (Promega Corporation, Madison, WI). These systems provide a luminescent method containing proluciferin substrates and are converted to luciferin products by CYP isozymes. The luciferin products formed are detected with a luciferin detection reagent, and the amount of light produced is proportional to CYP activity. P450-Glo (TM) CYP1A2 screening system (Catalog. No. V9770) was used to detect the compounds that interfere in CYP1A2 activity. The positive control compound used for CYP1A2 assay is furafylline (Sigma-Aldrich, St. Louis, MO).
Tox21 Assay Protocol Summary:
Two ul of enzyme-substrate mix was dispensed into medium binding white/solid 1536-well plates (Greiner Bio-One North America Inc., Monroe, NC) using a BioRaptr Flying Reagent Dispenser (FRD, Beckman Coulter, Brea, CA). Compounds dissolved in DMSO and positive control (furafyllline) were transferred to the assay plates at 23 nl using a Pintool station (Wako, San Diego, CA). The assay plates were incubated at room temperature for 10 min. Then 2 ul of NADPH regeneration solution was added to each well of the assay plates using an FRD and incubated at room temperature for 1 h. The reaction was stopped by adding 4 ul of detection reagent using an FRD and after 20 min incubation at room temperature the luminescence signal was measured using a ViewLux plate reader (Perkin Elmer, Shelton, CT). Data were expressed as relative luminescence units.
% is set by controls: 0 for no effect and ±100 for the full control effect; potency is the fitted concentration of half-maximal effect.

Cytochrome P450 1A2 (Homo sapiens), sequence (P05177 whole entry, looked up): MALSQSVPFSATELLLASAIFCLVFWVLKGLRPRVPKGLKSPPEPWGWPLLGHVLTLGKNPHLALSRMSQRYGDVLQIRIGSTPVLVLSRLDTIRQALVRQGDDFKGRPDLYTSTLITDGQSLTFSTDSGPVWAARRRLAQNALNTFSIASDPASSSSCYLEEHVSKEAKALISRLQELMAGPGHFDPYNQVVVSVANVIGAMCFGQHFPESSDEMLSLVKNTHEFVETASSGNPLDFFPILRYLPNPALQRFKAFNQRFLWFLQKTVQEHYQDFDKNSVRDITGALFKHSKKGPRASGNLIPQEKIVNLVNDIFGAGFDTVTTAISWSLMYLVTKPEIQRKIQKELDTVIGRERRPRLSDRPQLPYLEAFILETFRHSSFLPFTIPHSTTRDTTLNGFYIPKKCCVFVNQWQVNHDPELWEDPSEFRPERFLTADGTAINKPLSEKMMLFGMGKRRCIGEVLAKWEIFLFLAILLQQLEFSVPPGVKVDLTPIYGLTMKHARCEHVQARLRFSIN

| SMILES | activity change, negative = inhibition | Potency |
| --- | --- | --- |
| CC(C)CCCCCOC(=O)CS | -23.8% (inactive) | – |
| O=C(c1ccc(Cl)cc1)c1ccc(Cl)cc1 | – | 2.52 µM (active) |
| CCc1ccc2c(c1)C(=O)c1ccccc1C2=O | – | 2.24 µM (active) |
| O=C(N[C@@H](Cc1ccccc1)[C@@H](O)C(=O)N1C[C@@H](O)[C@@H](O)C1)c1cc2cc(Cl)ccc2[nH]1 | – | 28.3 µM (active) |
| O=C(O)c1ccc2cc(O)ccc2c1 | -5.33% (inactive) | – |
| N#CCCCC(C#N)CCC#N (stereo not given) | -20.9% (inactive) | – |
| CCCCCCCCS | -18.8% (inactive) | – |
| CCCCOC(=O)CC#N | – | 7.44 µM (active) |
| O=c1[nH][nH]c2ccccc12 | – | 10.2 µM (active) |
| CC(C)CC(C)(C)C | – | 7.37 µM (active) |
| Cc1cc(N)n(-c2ccccc2)n1 | – | 39.9 µM (active) |
| Cc1cc(SC2=C(O)C[C@@](CCc3ccc(N)cc3)(C(C)C)OC2=O)c(C(C)(C)C)cc1CO | -12.2% (inactive) | – |
| SCCOCCOCCS | – | 22.4 µM (active) |
| CC(CC(C#N)(c1ccccc1)C(C)C)N(C)C (stereo not given) | 8.63% [at 53 µM] (inactive) | – |
| N#Cc1ccc(CC(=O)c2cccc(C(F)(F)F)c2)cc1 | – | 25.2 µM (active) |
| COc1ccc(/C=C/c2cc(OC)cc(=O)o2)cc1 | – | 9.15 µM (active) |
| CC(O)CN (stereo not given) | -12.3% (inactive) | – |
| Cc1cc(C)n(CO)n1 | -6.52% (inactive) | – |
| CC1(C)[C@@H]2CC[C@]3(C2)[C@@H]1C(=O)CCC3(C)C | -10.6% (inactive) | – |
| Nc1ccc(C(=O)Oc2ccccc2)c(O)c1 | – | 11.5 µM (active) |

| SMILES | activity change, negative = inhibition | Potency |
| --- | --- | --- |
| C=Cc1ccc(C=C)cc1 | -20% (inactive) | – |
| Clc1ccccc1-c1nc(-c2ccncc2)no1 | – | 0.512 µM (active) |
| COc1cc(C)c(Cc2cnc(N)nc2N)cc1OC | 10.6% [at 53 µM] (inactive) | – |
| O=C1C=CCCC1 | 2.43% (inactive) | – |
| CC/C=C/CCO | – | 36.2 µM (active) |
| O=C1c2ccccc2C(=O)c2c1ccc(O)c2O | – | 25.7 µM (active) |
| COC(=O)c1cc(Cl)ccc1[N+](=O)[O-] | – | 7.96 µM (active) |
| O=C(OCCN1CCOCC1)c1cccnc1Nc1cccc(C(F)(F)F)c1 | – | 9.77 µM (active) |
| CCOc1cc(OCC)c(C(C)=O)cc1OCC | – | 1.11 µM (active) |
| CC1(C)CC(=O)CC(C)(C)N1 | -8.26% (inactive) | – |
| COC=O | -7.2% [at 10.5 µM] (inactive) | – |
| COc1ccc(C(=O)Nc2ccccc2)cc1[N+](=O)[O-] | – | 5.68 µM (active) |
| CC(COc1ccccc1)NC(C)C(O)c1ccc(O)cc1 (stereo not given) | – | 17.4 µM (active) |
| Cc1cc(C)c(C)c(O)c1 | – | 31.7 µM (active) |
| CCCCCCCCNC | -25.8% (inactive) | – |
| N#C[C@@H]1CC(F)(F)CN1C(=O)CNC1CC2CCC(C1)N2c1ncccn1 (stereo not given in full) | -9.59% (inactive) | – |
| CCCCC(CC)COCCC#N (stereo not given) | -23.5% (inactive) | – |
| CC1=C(C)C(=O)C(C(CCCCCC(=O)O)c2ccccc2)=C(C)C1=O (stereo not given) | -8.96% [at 53 µM] (inactive) | – |
| O=C(NC1CCN(CCc2c[nH]c3ccccc23)CC1)c1ccccc1 | -1.84% [at 53 µM] (inactive) | – |
| Cc1ccccc1CCO | -18.4% (inactive) | – |

Source: PubChem BioAssay (Tox21)
